Measurements published in PubChem BioAssay (Tox21).
Results filed as inconclusive are left out. Values without a mark were called inactive. Calls of active or inactive are those of the source. Calls come from the whole dose curve; as a rule, active = well fitted cell-killing curve with a large enough effect in the repeat runs; inconclusive = weak or mixed curves, or effect the other way; inactive = flat fitted curve, though single readings scatter.

assay: cAMP Responsive Elements (CRE) small molecule agonists, cell-based qHTS assay: qHTS cell viability counter screen (AID 2060914); details: CRE-bla HEK293T viability, CellTiter-Glo luminescence, 5 h; series mostly up to 92.4 µM; activity change, negative = cytotoxicity: at the top concentration; note: nearly all actives have a fitted effect of over 50% in size
Procedure, shortened: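 Cytotoxicity counter screen multiplexed with the CRE-bla reporter assay in HEK 293T cells: 3 h compound exposure at 37 °C, followed by CellTiter-Glo luminescence measured in the same wells.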
% is set by controls: 0 for no effect and ±100 for the full control effect; potency is the fitted concentration of half-maximal effect.

SMILES | activity change, negative = cytotoxicity | Potency
C[N+]1(C)CCCCC1 | 1.31% | 
Oc1ccc(C(c2ccc(O)cc2)(C(F)(F)F)C(F)(F)F)cc1 |  | inactive
CCCCCCCCCCCCCl |  | inactive
COP(=O)(OC)O/C(=C/Cl)c1cc(Cl)c(Cl)cc1Cl | -3.67% | 
OCC(c1ccc(Cl)cc1)c1ccc(Cl)cc1 | -18.9% | 
COc1nn(C(=O)NS(=O)(=O)c2ccccc2OC(F)(F)F)c(=O)n1C | -7.83% | 
CC(=O)[O-].[Tl+] | 4.17% | 
CC(O)C#N (stereo not given) | 12.6% | 
CCc1cc(C)cc(CC)c1-c1c(OC(=O)C(C)(C)C)n2n(c1=O)CCOCC2 | 0.457% | 
CC1(C)CCC(Cc2ccc(Cl)cc2)C1(O)Cn1cncn1 (stereo not given) | -16.4% | 
O=C(Nc1ccccc1)Nc1ccnc(Cl)c1 | -14.5% | 
CCCC(Cn1cncn1)c1ccc(Cl)cc1Cl (stereo not given) | -3.94% | 
CCCCCCCCCCCC[N+](C)(C)CCOc1ccccc1 |  | 61.1 µM (active)
N#Cc1c(-c2ccc(Cl)cc2)[nH]c(C(F)(F)F)c1Br | 1.18% | 
CCCCCCn1cc[n+](C)c1 |  | inactive
CCCCCCCCCCCCN=C(N)N | -15.8% [at 3.27 µM] | 
NC1CCC(CC2CCC(N)CC2)CC1 (stereo not given) | 16.9% | 
CC(C)(C)c1ccc(CCOc2ncnc3ccccc23)cc1 | 11.3% | 
CNC(=O)Oc1cccc(C(C)C)c1 | 3.67% | 
CCOP(=O)(OCC)O/C(=C/Cl)c1ccc(Cl)cc1Cl | -2.17% | 
Cc1cccc2sc3nncn3c12 | -5.45% | 
CCCCCC[N+](=O)[O-] | 5.66% | 
Nc1ccccc1C(=O)OCCc1ccccc1 |  | inactive
S=C=Nc1ccccc1 | -10.6% | 
CC(C)N1C(=O)N(c2ccccc2)CSC1=NC(C)(C)C | -18.1% | 
